Test results taken from PubChem BioAssay AID2132 (NMMLSC, 2009).
Values without a mark were called inactive. Calls of active or inactive are those of the source.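 Rule for the calls: active = inhibition above 20%; inactive = the rest.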 Peptide text beside a SMILES is read from it. * marks the point of attachment. Cbz = O=C(OCc1ccccc1)*

Assay: inhibition of 26S proteasome fluorogenic peptide cleavage, counter-screen for 26S proteasome disassembly project, biochemical, fluorogenic peptides, secondary (AID 2132)
Details: yeast 26S proteasome, fluorogenic peptide cleavage rate; with Ac-nLPnLD-amc; at 100 µM; hits give high values

For `CC(C)C[C@@H](C=O)NC(=O)[C@H](CC(C)C)NC(=O)[C@H](CC(C)C)NC(=O)OCc1ccccc1` (Cbz-Leu-Leu-Leu-aldehyde), the inhibition was 27% (active).
For `CC(=O)N1C(=O)C(=C2C=C(C)OC(C)=C2)c2ccccc21`, the inhibition was 20%.
